PubChem BioAssay (NCI)
The panel holds about 79,000 compounds, 15% with a hit somewhere; the sample as a whole holds those more often. The source made the active and inactive calls. No stated cut-off is given here; in the data, active means growth inhibition above about 70%; inactive means the rest. Where a SMILES comes first, the peptide text is derived from it. [ ]: non-standard residue; d: D form. Hiv = CC(C)[C@H](O)C(=O)O

Experiment: NCI Yeast Anticancer Drug Screen. Data for the sgs1 mgt1 strain (AID 161);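 further: 0% = growth of cultures given vehicle only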
Conditions: S. cerevisiae sgs1 mgt1 strain, at 50.0 µM, hits give high values
Summary of the method: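 Growth of a repair-deficient yeast mutant was monitored after compound treatment and expressed as inhibition relative to vehicle-treated cultures.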

Row | Compound | growth inhibition
1 | CC(=O)NC(CCCN(Cc1ccccc1)C(=O)NCCCl)C(=O)NCc1ccccc1 (stereo not given) | 4.5% (inactive)
2 | NC(=O)CNc1ccc(CC2CCOC2=O)cc1 (stereo not given) | -5.9% (inactive)
3 | S=C(NNC1=NCCN1)Nc1ccccc1 | -19.8% (inactive)
4 | CCOC(=O)C(C)(C)C(O)C(C)C (stereo not given) | -15.2% (inactive)
5 | CCOC(=O)[C@H]1Nc2c(cccc2[N+](=O)[O-])[C@H]2OCC[C@@H]12 | -0.45% (inactive)
6 | CCCCCCCCC(=O)N1CCOCC1 | 18.3% (inactive)
7 | CC(C)CC1=C(N(C)C)C(=O)C=C(N(C)C)C1=O | 10.2% (inactive)
8 | CC(=O)OC(C)C(=O)OCCOc1ccccc1 (stereo not given) | 14.3% (inactive)
9 | CNC(=O)Nc1ccc(C(=O)O)cc1 | 5.35% (inactive)
10 | O=C1CC2c3ccccc3C(O)(CC1=O)c1ccccc12 | 11.7% (inactive)
11 | CCCCC(=O)c1ccc2ccccc2c1O | 3.9% (inactive)
12 | CC(C)OP(=O)(CCC(=O)C1(O)CCC2C3CCC4=CC(=O)CCC4(C)C3CCC21C)OC(C)C (stereo not given) | 10.3% (inactive)
13 | CC(C)[C@@H]1OC(=O)[C@@H](C)NC(=O)[C@@H]2CCCN2C1=O (cyclo([Hiv]-Pro-[dA])) | -15.1% (inactive)
14 | O=C(/C=N\O)Nc1ccccc1O | -24.4% (inactive)
15 | Br | -54.9% (inactive)
16 | Cc1cn(C2CC(O)C(CO)C2C)c(=O)[nH]c1=O (stereo not given) | -17.2% (inactive)
17 | O=C(c1ccccc1)N1OCCC1Nc1ccc(Br)cc1 (stereo not given) | -3.95% (inactive)
18 | Cc1nc2ccccc2c(=O)n1NC(=O)c1ccccn1 | -11.6% (inactive)
19 | CCNc1ccc2c(c1)C(=O)c1ccccc1-2 | 17.4% (inactive)
20 | COc1ccc2c(c1)CC/C(=C\C1(Sc3ccccc3)CC1)C2O (stereo not given) | -10.2% (inactive)

Row | Compound | growth inhibition
21 | C/C(=N/N=C(N)N)c1cnn(C(=N)N)c1C | 18.2% (inactive)
22 | CCCCCCCCCCCCCC#N | 3.35% (inactive)
23 | O=S(=O)(c1cccc(C(F)(F)F)c1)N(CCCCCN(S(=O)(=O)c1cccc(C(F)(F)F)c1)S(=O)(=O)c1cccc(C(F)(F)F)c1)S(=O)(=O)c1cccc(C(F)(F)F)c1 | 0.2% (inactive)
24 | CCN(CC)CCOC(=O)c1ccc(NC(=O)Nc2ccccc2[N+](=O)[O-])cc1 | 19.1% (inactive)
25 | C[N+]1(C)CC2CCC1C2 (stereo not given) | 17.6% (inactive)
26 | COc1cc2c(cc1OC)C1c3ccccc3CCCN1CC2 (stereo not given) | -57.5% (inactive)
27 | CNc1ccc2c(c1)C(=O)c1ccccc1-2 | -5.55% (inactive)
28 | Cc1ccc(N=Nc2c(O)n(C)c(=O)n(C)c2=O)cc1C | -17.2% (inactive)
29 | N#C/C(N)=C(\C#N)NC=NCCO | 13.2% (inactive)
30 | CCC(CC)CC1CCCCC1O (stereo not given) | -46.9% (inactive)
31 | C/C(CC(C)(C)C)=N/NS(=O)(=O)c1ccc(C)cc1 | 9.8% (inactive)
32 | CCCSc1nc2c(c(=O)n(C)c(=O)n2C)n1C | 10.2% (inactive)
33 | COC1CC(OC2CCC3(C)C(=CCC4C3C(OC(C)=O)C(OC(=O)CC(C)C)C3(C)C(C(C)=O)CCC43O)C2)OC(C)C1OC1CC(OC)C(OC2CC(OC)C(OC3OC(C)C(OC4OC(CO)C(O)C(O)C4O)C(OC)C3O)C(C)O2)C(C)O1 (stereo not given) | 16.4% (inactive)
34 | CN(C)CCNS(=O)(=O)N(C)C | -24.4% (inactive)
35 | CC1=C(C(=O)Nc2ccccc2C)C(c2ccc(C3C(C(=O)Nc4ccccc4C)=CNC=C3C(=O)Nc3ccccc3C)cc2)C(C(=O)Nc2ccccc2C)=C(C)N1 | 28.9% (inactive)
36 | CCOC(=O)NCc1ccccc1 | 10.3% (inactive)
37 | Nc1nc(-c2ccccc2)nc(N)c1C=O | -43.2% (inactive)
38 | O=C1C2CC3CC(C2)CC1C3 | 37% (inactive)
39 | CC1=Nc2c([nH]c(=S)[nH]c2=O)NC(c2c(Cl)cccc2Cl)C1 (stereo not given) | 14.2% (inactive)
40 | COc1cc2c(c(OC)c1OC)-c1cccc(=O)cc1C(NC(C)=O)CC2 (stereo not given) | -3.35% (inactive)

Experiment: NCI Yeast Anticancer Drug Screen. Data for the cln2 rad14 strain (AID 165);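 further: 0% = growth equal to vehicle treated cultures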
Conditions: S. cerevisiae cln2 rad14 strain, at 50.0 µM, hits give high values
Summary of the method: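 Strain: cln2 rad14 yeast, altered in cell cycle control and DNA damage repair. Read-out: growth inhibition vs vehicle.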

Row | Compound | growth inhibition
41 | CC(=O)NC(CCCN(Cc1ccccc1)C(=O)NCCCl)C(=O)NCc1ccccc1 (stereo not given) | 5.7% (inactive)
42 | NC(=O)CNc1ccc(CC2CCOC2=O)cc1 (stereo not given) | 0.95% (inactive)
43 | S=C(NNC1=NCCN1)Nc1ccccc1 | 3.15% (inactive)
44 | CCOC(=O)C(C)(C)C(O)C(C)C (stereo not given) | 48.4% (inactive)
45 | CCOC(=O)[C@H]1Nc2c(cccc2[N+](=O)[O-])[C@H]2OCC[C@@H]12 | 11.4% (inactive)
46 | CCCCCCCCC(=O)N1CCOCC1 | 16.4% (inactive)
47 | CC(C)CC1=C(N(C)C)C(=O)C=C(N(C)C)C1=O | -5.65% (inactive)
48 | CC(=O)OC(C)C(=O)OCCOc1ccccc1 (stereo not given) | -36.6% (inactive)
49 | CNC(=O)Nc1ccc(C(=O)O)cc1 | -38.1% (inactive)
50 | O=C1CC2c3ccccc3C(O)(CC1=O)c1ccccc12 | 15.2% (inactive)
51 | CCCCC(=O)c1ccc2ccccc2c1O | -18% (inactive)
52 | CC(C)OP(=O)(CCC(=O)C1(O)CCC2C3CCC4=CC(=O)CCC4(C)C3CCC21C)OC(C)C (stereo not given) | 3.25% (inactive)
53 | CC(C)[C@@H]1OC(=O)[C@@H](C)NC(=O)[C@@H]2CCCN2C1=O (cyclo([Hiv]-Pro-[dA])) | 5.95% (inactive)
54 | O=C(/C=N\O)Nc1ccccc1O | -11.6% (inactive)
55 | Br | -20% (inactive)
56 | Cc1cn(C2CC(O)C(CO)C2C)c(=O)[nH]c1=O (stereo not given) | 5.4% (inactive)
57 | O=C(c1ccccc1)N1OCCC1Nc1ccc(Br)cc1 (stereo not given) | 13.6% (inactive)
58 | Cc1nc2ccccc2c(=O)n1NC(=O)c1ccccn1 | -1.05% (inactive)
59 | CCNc1ccc2c(c1)C(=O)c1ccccc1-2 | 3.6% (inactive)
60 | COc1ccc2c(c1)CC/C(=C\C1(Sc3ccccc3)CC1)C2O (stereo not given) | -16.6% (inactive)

Row | Compound | growth inhibition
61 | C/C(=N/N=C(N)N)c1cnn(C(=N)N)c1C | 19.4% (inactive)
62 | CCCCCCCCCCCCCC#N | 5.25% (inactive)
63 | O=S(=O)(c1cccc(C(F)(F)F)c1)N(CCCCCN(S(=O)(=O)c1cccc(C(F)(F)F)c1)S(=O)(=O)c1cccc(C(F)(F)F)c1)S(=O)(=O)c1cccc(C(F)(F)F)c1 | 21.3% (inactive)
64 | CCN(CC)CCOC(=O)c1ccc(NC(=O)Nc2ccccc2[N+](=O)[O-])cc1 | 16.6% (inactive)
65 | C[N+]1(C)CC2CCC1C2 (stereo not given) | -27.8% (inactive)
66 | COc1cc2c(cc1OC)C1c3ccccc3CCCN1CC2 (stereo not given) | 0.55% (inactive)
67 | CNc1ccc2c(c1)C(=O)c1ccccc1-2 | 19.9% (inactive)
68 | Cc1ccc(N=Nc2c(O)n(C)c(=O)n(C)c2=O)cc1C | 3.95% (inactive)
69 | N#C/C(N)=C(\C#N)NC=NCCO | 18% (inactive)
70 | CCC(CC)CC1CCCCC1O (stereo not given) | -17.2% (inactive)
71 | C/C(CC(C)(C)C)=N/NS(=O)(=O)c1ccc(C)cc1 | 1.75% (inactive)
72 | CCCSc1nc2c(c(=O)n(C)c(=O)n2C)n1C | -9.3% (inactive)
73 | COC1CC(OC2CCC3(C)C(=CCC4C3C(OC(C)=O)C(OC(=O)CC(C)C)C3(C)C(C(C)=O)CCC43O)C2)OC(C)C1OC1CC(OC)C(OC2CC(OC)C(OC3OC(C)C(OC4OC(CO)C(O)C(O)C4O)C(OC)C3O)C(C)O2)C(C)O1 (stereo not given) | 21.6% (inactive)
74 | CN(C)CCNS(=O)(=O)N(C)C | 7.45% (inactive)
75 | CC1=C(C(=O)Nc2ccccc2C)C(c2ccc(C3C(C(=O)Nc4ccccc4C)=CNC=C3C(=O)Nc3ccccc3C)cc2)C(C(=O)Nc2ccccc2C)=C(C)N1 | 21% (inactive)
76 | CCOC(=O)NCc1ccccc1 | 2.6% (inactive)
77 | Nc1nc(-c2ccccc2)nc(N)c1C=O | -4.95% (inactive)
78 | O=C1C2CC3CC(C2)CC1C3 | 9.25% (inactive)
79 | CC1=Nc2c([nH]c(=S)[nH]c2=O)NC(c2c(Cl)cccc2Cl)C1 (stereo not given) | -4.5% (inactive)
80 | COc1cc2c(c(OC)c1OC)-c1cccc(=O)cc1C(NC(C)=O)CC2 (stereo not given) | 8.9% (inactive)
